A short description of assay [1]: NCI Yeast Anticancer Drug Screen. Data for the rad50 strain (AID 155).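 Note: 0% = growth of vehicle-only cultures of the same strain.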 The following applies: S. cerevisiae rad50 strain growth inhibition; at 50.0 µM; stronger effect = higher value. In outline:
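Readout: growth inhibition relative to vehicle-treated cultures. Compound exposure was carried out in a genetically defined yeast strain deficient in DNA damage repair.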

Assay [2] can be described thus: NCI Yeast Anticancer Drug Screen. Data for the mec2-1 strain (AID 157). The following applies: S. cerevisiae mec2-1 strain, at 50.0 µM, stronger effect = higher value. Put shortly:
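Readout is yeast growth inhibition, normalised to vehicle-treated controls, in the mec2-1 strain exposed to compound.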

A short description of assay [3]: NCI Yeast Anticancer Drug Screen. Data for the sgs1 mgt1 strain (AID 161).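 Note: 0% = growth of cultures given vehicle only.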 Conditions: S. cerevisiae sgs1 mgt1 strain, at 50.0 µM, stronger effect = higher value. Put shortly:
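Percent growth inhibition was derived by comparing compound-exposed mutant yeast with vehicle-exposed cultures. The strain carries alterations in DNA damage repair.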

Assay [4] can be described thus: NCI Yeast Anticancer Drug Screen. Data for the cln2 rad14 strain (AID 165).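 Note: 0% = growth equal to vehicle treated cultures.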 Conditions: S. cerevisiae cln2 rad14 strain, at 50.0 µM, stronger effect = higher value. Put shortly:
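Relative to vehicle controls, growth inhibition of compound-treated cln2 rad14 yeast was recorded.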

Assay [5] in a line: NCI Yeast Anticancer Drug Screen. Data for the bub3 strain (AID 167). Conditions: S. cerevisiae bub3 mutant strain, at 50.0 µM, stronger effect = higher value. Put shortly:
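Readout: yeast growth inhibition, expressed relative to vehicle-only wells. The test organism is a mutant strain from a panel with lesions in DNA repair or checkpoint genes.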

Assay [6] is described as follows: NCI Yeast Anticancer Drug Screen. Data for the mlh1 rad18 strain (AID 175). Conditions: S. cerevisiae mlh1 rad18 strain growth inhibition; at 50.0 µM; stronger effect = higher value. Put shortly: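 Test agents were incubated with a yeast strain of defined genotype (DNA damage repair defect). Inhibition of growth was derived by comparison with vehicle-exposed cultures.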

This is part of a sample that, as a whole, favours compounds with a hit. Of some 79,000 tested, about 15% had one in any assay. Unmarked numbers belong to inactive results. Calls of active or inactive are those of the source. Cut-off read from the data, not from the text of the source: active = growth inhibition above about 70%; inactive = the rest. Where a SMILES comes first, the peptide text is derived from it.

For `CC(Cl)C(O)C#N` (stereo not drawn), the growth inhibition in assay [1] is -25.1%; in assay [2], -3.35%; in assay [3], -10.8%; in assay [4] it was -8.2%; in assay [5] it was 1.6%; in assay [6] it was -16.2%.
Regarding `COC(=O)c1nc(N)nc(C(=O)OC)c1C(=O)c1cccc2ccccc12`, the growth inhibition is -33.5% in assay [1]; -26.1% in assay [2]; 1.65% in assay [3]; -26.8% in assay [4]; -33.3% in assay [5]; -20.9% in assay [6].
As to `COc1ccc2c(c1OC)C1=NCCc3cc4c(cc3C1(OC)C2=O)OCO4` (stereo not drawn), the growth inhibition in assay [1] is -7.15%; in assay [2], 0.75%; in assay [3], 7.05%; in assay [4], 16.8%; in assay [5] it was 13.7%; in assay [6] it was -1.2%.
As to `CC1CCCC2(C)CCC(=O)C=C12` (stereo not drawn), the growth inhibition was -2% in assay [1]; 6.75% in assay [2]; -12.5% in assay [3]; -13.8% in assay [4]; -1.95% in assay [5]; -20.5% in assay [6].
For the compound `CC(C)=CC(Cc1ccccc1)S(=O)(=O)c1nc2ccccc2s1` (stereo not drawn), the growth inhibition in assay [1] was 8.8%; in assay [2], 33.4%; in assay [3], 12.1%; in assay [4], 9.4%; in assay [5], 31.2%; in assay [6] it was -16.9%.
For the compound `Clc1ccc(-c2nnc(-c3ccncc3)o2)c(Cl)c1`, the growth inhibition in assay [1] was 18.1%; in assay [2] it was -4.5%; in assay [3], 17.9%; in assay [4], -1.6%; in assay [5] it was 27.2%; in assay [6] it was 15.6%.
As for `CCOC(=O)N1c2ccccc2S(=O)(=O)c2ccccc21`, the growth inhibition in assay [1] was 40.5%; in assay [2] it was -10.3%; in assay [3] it was -26.4%; in assay [4], -16.1%; in assay [5] it was -22.9%; in assay [6], -52.2%.
As for `CCCOC(C)OCCC#CCC(C)OC(=O)CC(Cl)(Cl)Cl` (stereo not drawn), the growth inhibition in assay [1] was -13.8%; in assay [2] it was -21.4%; in assay [3], 10.7%; in assay [4], -5.35%; in assay [5] it was -16.1%; in assay [6], -9.35%.
For `CCOC(=O)/C(C#N)=C/NC(N)=O`, the growth inhibition is -2.55% in assay [1]; 3.05% in assay [2]; -10.1% in assay [3]; -10% in assay [4]; 1.95% in assay [5]; -12.6% in assay [6].
Turning to `Clc1cc(Cl)nc(Nc2ccc3c(c2)CCC3)n1`, the growth inhibition in assay [1] was 23.9%; in assay [2] it was 10.2%; in assay [3] it was -1.15%; in assay [4] it was -4.2%; in assay [5], 3.9%; in assay [6], 39.5%.
Consider `O=[N+]([O-])c1ccc(-c2nc3ncncc3[nH]2)cc1`, for which the growth inhibition was 13.2% in assay [1]; -3.25% in assay [2]; -0.75% in assay [3]; 13.1% in assay [4]; 5.05% in assay [5]; 7.25% in assay [6].
In the case of `CC1=C(C[Si](C)(C)C)CC(CO[Si](C)(C)C(C)(C)C)C2C(=O)N(C(=O)c3ccccc3)C(Cc3ccccc3)C12` (stereo not drawn), the growth inhibition in assay [1] is 21.6%; in assay [2] it was 5.7%; in assay [3], 2.05%; in assay [4], -4.25%; in assay [5], -3.95%; in assay [6] it was 23.4%.
Consider `COc1ccc(C(C)=O)c(O)c1OC`, for which the growth inhibition in assay [1] is -3.3%; in assay [2], 4.7%; in assay [3], 9.1%; in assay [4], -3.35%; in assay [5], -3.1%; in assay [6] it was 3%.
Regarding `Cc1ccc(S(=O)OC2C3CC4CC(C3)CC2C4)cc1` (stereo not drawn), the growth inhibition in assay [1] is 6.65%; in assay [2], 10.3%; in assay [3], 0.2%; in assay [4], 30.8%; in assay [5] it was 1.25%; in assay [6], 0.75%.
Turning to `C/C(=N/NC(N)=O)c1ccc([N+](=O)[O-])o1`, the growth inhibition in assay [1] is 29.9%; in assay [2], 9.9%; in assay [3], 30.8%; in assay [4] it was 16.1%; in assay [5], 14.9%; in assay [6], 47.2%.
As for `CCC(C)C(N)C(=O)NC(C(=O)O)C(C)C` (stereo not drawn) (H-Ile-Val-OH; configuration not given here), the growth inhibition was -32.4% in assay [1]; -13.6% in assay [2]; -0.2% in assay [3]; -41.9% in assay [4]; -0.25% in assay [5]; -0.4% in assay [6].
As to `CCC(=O)OC1CCCCC1C1CCCCC1` (stereo not drawn), the growth inhibition in assay [1] was 1.55%; in assay [2], -2.35%; in assay [3], 8%; in assay [4], -37.6%; in assay [5], -3.45%; in assay [6], -3.9%.
Consider `CC(=O)Nc1nc(C)c(CC/C=C/c2ccc([N+](=O)[O-])cc2)c(=O)[nH]1`, for which the growth inhibition is 4.75% in assay [1]; 32.6% in assay [2]; -3.8% in assay [3]; 2.95% in assay [4]; -8.15% in assay [5]; -6.1% in assay [6].
Consider `CCCOC(=O)Nc1cccc(Cl)c1`, for which the growth inhibition in assay [1] was 49.5%; in assay [2], -8.7%; in assay [3], 13.6%; in assay [4], -9.95%; in assay [5], -9.35%; in assay [6], 12.4%.
Consider `CC(C)(C)c1ccc(N)cc1`, for which the growth inhibition is -37.7% in assay [1]; -29.8% in assay [2]; -10.9% in assay [3]; -3.45% in assay [4]; -2.65% in assay [5]; -13.5% in assay [6].
In the case of `CCOC(=O)C(C=Nc1ccc(S(N)(=O)=O)cc1)C(=O)OCC`, the growth inhibition in assay [1] is -8.15%; in assay [2], 4.85%; in assay [3] it was 12.1%; in assay [4], -22.4%; in assay [5] it was -1.1%; in assay [6] it was -24.9%.
For `CC(=O)Oc1ccc(C(c2ccc(OC(C)=O)cc2)c2ccccn2)cc1`, the growth inhibition in assay [1] was 18.3%; in assay [2], -0.6%; in assay [3], -9.25%; in assay [4], -62.4%; in assay [5], -40.9%; in assay [6] it was -22.9%.
As for `CCNC1=CC(=O)c2ncccc2C1=O`, the growth inhibition was 47.9% in assay [1]; 15.7% in assay [2]; 27.7% in assay [3]; -8.25% in assay [4]; 39.2% in assay [5]; 28.4% in assay [6].
Take `O=c1[nH]c(-c2ccccc2)nc(-c2ccccc2)c1Cc1cc2c(cc1O)OCC2`: the growth inhibition is -0.1% in assay [1]; -4.05% in assay [2]; 20.7% in assay [3]; 2.8% in assay [4]; 0.7% in assay [5]; -10.6% in assay [6].
As to `CCCOC(=O)c1cc(O)ccc1O`, the growth inhibition is 1.15% in assay [1]; -0.45% in assay [2]; 14.9% in assay [3]; -17.6% in assay [4]; -2.55% in assay [5]; -1.7% in assay [6].
In the case of `Oc1cccc2c(O)cccc12`, the growth inhibition in assay [1] is 0.55%; in assay [2] it was 22.8%; in assay [3], 26.4%; in assay [4], -9.55%; in assay [5], 25.5%; in assay [6] it was 32.8%.
As to `O=C1CCC2CN(C(=O)c3ccccc3)CCC2C1` (stereo not drawn), the growth inhibition in assay [1] was 8.75%; in assay [2] it was 7.7%; in assay [3] it was 21.1%; in assay [4], 3.1%; in assay [5] it was 16.6%; in assay [6], 22.2%.
For the compound `CCN(C)c1nc(N(C)CC)c2nc(N(C)CC)nc(N(C)CC)c2n1`, the growth inhibition was 1.95% in assay [1]; -3.4% in assay [2]; 17.8% in assay [3]; 4.5% in assay [4]; -14.5% in assay [5]; -65.1% in assay [6].
Regarding `CCCCCCCCN1COC2CCc3ccccc3C21` (stereo not drawn), the growth inhibition was 93.5% (active) in assay [1]; 93.8% (active) in assay [2]; 93.8% (active) in assay [3]; 87.6% (active) in assay [4]; 94% (active) in assay [5]; 92.3% (active) in assay [6].
On to `O=C(O)CCC(=O)Oc1ccc(O)c2c1CCCC2=O`, for which the growth inhibition in assay [1] is -6.95%; in assay [2] it was 1.65%; in assay [3], -0.95%; in assay [4], -17.8%; in assay [5] it was -1.3%; in assay [6] it was -9.15%.
Consider `Clc1ccc2nsnc2c1Cl`, for which the growth inhibition was -0.1% in assay [1]; -1.25% in assay [2]; -3.75% in assay [3]; -19.4% in assay [4]; 7.8% in assay [5]; 8.1% in assay [6].
As for `Oc1ccc(O)c(-c2ccccc2)c1`, the growth inhibition was 61.5% in assay [1]; 36.2% in assay [2]; 53.2% in assay [3]; 51% in assay [4]; 33.6% in assay [5]; 44% in assay [6].
As for `CC(=O)CC(C)(C)N`, the growth inhibition in assay [1] is -0.1%; in assay [2], -9.7%; in assay [3], -1.4%; in assay [4] it was -6.05%; in assay [5], 3.1%; in assay [6], -2.1%.
Regarding `CSc1ccc(C(=C=C=C(c2ccc(SC)s2)c2ccc(SC)s2)c2ccc(SC)s2)s1`, the growth inhibition in assay [1] is 38.7%; in assay [2], -19.8%; in assay [3] it was 2.85%; in assay [4] it was -24.2%; in assay [5] it was -31.9%; in assay [6] it was -2.1%.
As for `CC(C)(Cc1ccc([N+](=O)[O-])cc1)[N+](=O)[O-]`, the growth inhibition in assay [1] is 7.95%; in assay [2], 11.3%; in assay [3], 4.3%; in assay [4], -7.55%; in assay [5], 12.4%; in assay [6], -0.05%.
Turning to `OC(Cc1ccc2ccccc2n1)(C(F)(F)Cl)C(F)(F)Cl`, the growth inhibition in assay [1] was -39%; in assay [2], -55.2%; in assay [3], -10.7%; in assay [4], -9.7%; in assay [5] it was -4.45%; in assay [6] it was -31.1%.
On to `CCOCCC(C)(OCC)OCC`, for which the growth inhibition in assay [1] was -11.8%; in assay [2], -36.1%; in assay [3], -7%; in assay [4] it was 15.7%; in assay [5], -3.65%; in assay [6], -5.3%.
On to `CN(C)c1ccc(Cc2ccc(N(C)C)cc2[N+](=O)[O-])c([N+](=O)[O-])c1`, for which the growth inhibition is -4.35% in assay [1]; 11.2% in assay [2]; 19.9% in assay [3]; 6.1% in assay [4]; 15.3% in assay [5]; -1.35% in assay [6].

Values taken from PubChem BioAssay (NCI).
